Laboratory results as given in the supplement of paper PMC10849652.
The full data set covers some 8,800 targets. This sample favours those with a hit. About 0.5% of all pairs of compound and target were hits.

UniProt Q15653, sequence (Q15653 whole entry, looked up): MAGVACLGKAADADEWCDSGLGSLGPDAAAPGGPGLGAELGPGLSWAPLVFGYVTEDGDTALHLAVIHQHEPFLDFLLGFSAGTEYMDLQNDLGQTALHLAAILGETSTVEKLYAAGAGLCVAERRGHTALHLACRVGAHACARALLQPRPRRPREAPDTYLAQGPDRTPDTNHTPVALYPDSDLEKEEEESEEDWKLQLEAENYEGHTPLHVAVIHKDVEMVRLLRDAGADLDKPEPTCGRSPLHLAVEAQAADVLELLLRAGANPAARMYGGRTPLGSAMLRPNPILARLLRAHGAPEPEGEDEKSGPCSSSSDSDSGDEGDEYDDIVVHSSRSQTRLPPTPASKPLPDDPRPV
UniProt Q6ZNJ1, sequence (Q6ZNJ1 whole entry, looked up): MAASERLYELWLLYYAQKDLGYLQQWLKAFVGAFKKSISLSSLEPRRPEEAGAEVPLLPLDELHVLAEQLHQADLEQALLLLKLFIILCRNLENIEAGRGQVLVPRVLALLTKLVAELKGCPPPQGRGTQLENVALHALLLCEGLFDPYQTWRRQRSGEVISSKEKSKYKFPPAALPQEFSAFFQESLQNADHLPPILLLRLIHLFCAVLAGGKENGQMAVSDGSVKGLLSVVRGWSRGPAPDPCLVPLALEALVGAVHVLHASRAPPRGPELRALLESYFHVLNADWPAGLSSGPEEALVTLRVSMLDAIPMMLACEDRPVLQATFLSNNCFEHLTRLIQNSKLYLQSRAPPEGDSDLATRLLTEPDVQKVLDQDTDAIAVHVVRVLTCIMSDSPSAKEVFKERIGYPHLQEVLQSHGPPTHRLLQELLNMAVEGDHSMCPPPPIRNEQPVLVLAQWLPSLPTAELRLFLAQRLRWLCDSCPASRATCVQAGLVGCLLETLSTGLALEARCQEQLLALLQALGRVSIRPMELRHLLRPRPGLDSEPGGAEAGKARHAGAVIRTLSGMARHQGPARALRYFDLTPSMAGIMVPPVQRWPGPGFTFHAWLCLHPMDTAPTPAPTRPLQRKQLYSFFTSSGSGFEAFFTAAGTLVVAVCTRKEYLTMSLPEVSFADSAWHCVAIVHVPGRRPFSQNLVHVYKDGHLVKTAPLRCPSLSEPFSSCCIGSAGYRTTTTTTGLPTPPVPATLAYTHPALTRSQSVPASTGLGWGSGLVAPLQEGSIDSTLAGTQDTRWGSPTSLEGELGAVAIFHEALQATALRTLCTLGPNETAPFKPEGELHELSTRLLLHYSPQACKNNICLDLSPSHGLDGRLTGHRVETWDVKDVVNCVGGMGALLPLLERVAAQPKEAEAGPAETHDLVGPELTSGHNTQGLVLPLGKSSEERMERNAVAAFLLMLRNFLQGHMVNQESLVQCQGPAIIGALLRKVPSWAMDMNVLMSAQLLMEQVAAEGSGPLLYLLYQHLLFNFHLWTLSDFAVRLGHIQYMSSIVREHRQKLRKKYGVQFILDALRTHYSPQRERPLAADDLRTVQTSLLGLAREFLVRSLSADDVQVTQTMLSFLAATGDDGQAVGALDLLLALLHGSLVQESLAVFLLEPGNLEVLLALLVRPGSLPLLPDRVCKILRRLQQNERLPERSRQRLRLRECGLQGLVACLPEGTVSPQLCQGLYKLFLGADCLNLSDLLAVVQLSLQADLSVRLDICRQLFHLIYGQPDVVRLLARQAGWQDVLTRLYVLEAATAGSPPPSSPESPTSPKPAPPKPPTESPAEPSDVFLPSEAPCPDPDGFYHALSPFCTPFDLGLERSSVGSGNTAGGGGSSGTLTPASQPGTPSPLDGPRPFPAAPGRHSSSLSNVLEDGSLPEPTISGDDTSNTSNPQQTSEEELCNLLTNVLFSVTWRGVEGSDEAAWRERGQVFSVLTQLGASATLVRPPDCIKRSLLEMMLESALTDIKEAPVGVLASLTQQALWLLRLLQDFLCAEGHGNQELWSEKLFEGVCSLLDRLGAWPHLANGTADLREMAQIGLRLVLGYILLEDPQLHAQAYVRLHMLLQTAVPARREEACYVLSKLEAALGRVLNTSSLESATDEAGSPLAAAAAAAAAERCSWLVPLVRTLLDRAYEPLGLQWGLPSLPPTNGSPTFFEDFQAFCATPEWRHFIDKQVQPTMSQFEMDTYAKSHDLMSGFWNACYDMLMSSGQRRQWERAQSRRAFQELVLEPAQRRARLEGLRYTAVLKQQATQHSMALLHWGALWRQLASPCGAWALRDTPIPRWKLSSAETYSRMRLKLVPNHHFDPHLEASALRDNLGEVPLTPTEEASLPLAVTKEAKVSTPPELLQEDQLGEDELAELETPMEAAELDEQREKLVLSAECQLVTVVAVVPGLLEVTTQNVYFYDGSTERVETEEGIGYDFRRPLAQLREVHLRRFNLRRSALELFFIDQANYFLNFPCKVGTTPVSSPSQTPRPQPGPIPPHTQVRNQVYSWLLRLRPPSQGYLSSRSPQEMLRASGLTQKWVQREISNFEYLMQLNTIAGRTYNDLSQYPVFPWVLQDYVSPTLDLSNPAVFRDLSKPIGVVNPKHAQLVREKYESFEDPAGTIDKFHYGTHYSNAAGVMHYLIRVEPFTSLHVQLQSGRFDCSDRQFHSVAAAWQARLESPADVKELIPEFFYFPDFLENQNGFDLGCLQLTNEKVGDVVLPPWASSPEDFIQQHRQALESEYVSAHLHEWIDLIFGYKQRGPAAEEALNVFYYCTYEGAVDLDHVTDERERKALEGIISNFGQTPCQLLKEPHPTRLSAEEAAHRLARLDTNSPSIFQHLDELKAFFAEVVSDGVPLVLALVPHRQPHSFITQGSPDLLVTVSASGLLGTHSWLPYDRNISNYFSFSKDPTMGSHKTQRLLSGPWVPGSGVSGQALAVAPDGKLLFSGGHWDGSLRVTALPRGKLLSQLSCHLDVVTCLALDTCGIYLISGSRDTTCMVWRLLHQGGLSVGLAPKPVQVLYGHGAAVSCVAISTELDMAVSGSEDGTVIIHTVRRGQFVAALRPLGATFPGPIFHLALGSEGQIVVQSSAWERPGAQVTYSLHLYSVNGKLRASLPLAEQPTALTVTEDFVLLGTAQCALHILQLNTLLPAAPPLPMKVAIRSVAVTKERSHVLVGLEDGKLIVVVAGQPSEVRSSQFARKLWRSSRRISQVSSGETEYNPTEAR
UniProt Q5VZE5, sequence (Q5VZE5 whole entry, looked up): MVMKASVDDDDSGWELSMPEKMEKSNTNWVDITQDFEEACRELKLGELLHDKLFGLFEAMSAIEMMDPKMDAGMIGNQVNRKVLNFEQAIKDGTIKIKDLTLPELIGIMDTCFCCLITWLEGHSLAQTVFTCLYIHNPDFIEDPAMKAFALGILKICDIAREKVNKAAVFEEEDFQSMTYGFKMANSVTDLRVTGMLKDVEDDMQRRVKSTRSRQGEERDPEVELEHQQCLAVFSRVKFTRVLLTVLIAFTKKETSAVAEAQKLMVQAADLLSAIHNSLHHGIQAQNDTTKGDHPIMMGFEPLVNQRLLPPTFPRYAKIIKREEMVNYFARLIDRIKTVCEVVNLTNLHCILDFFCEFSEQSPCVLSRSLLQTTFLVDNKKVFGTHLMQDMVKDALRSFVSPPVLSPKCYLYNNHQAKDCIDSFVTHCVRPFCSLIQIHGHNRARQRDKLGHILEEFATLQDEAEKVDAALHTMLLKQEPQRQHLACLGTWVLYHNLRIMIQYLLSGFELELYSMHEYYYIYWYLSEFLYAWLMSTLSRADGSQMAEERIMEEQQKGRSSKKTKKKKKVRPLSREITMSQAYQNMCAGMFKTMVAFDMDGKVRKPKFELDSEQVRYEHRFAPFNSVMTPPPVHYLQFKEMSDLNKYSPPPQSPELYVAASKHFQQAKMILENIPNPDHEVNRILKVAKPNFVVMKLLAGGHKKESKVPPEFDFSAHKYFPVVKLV
UniProt P15559, sequence (P15559 whole entry, looked up): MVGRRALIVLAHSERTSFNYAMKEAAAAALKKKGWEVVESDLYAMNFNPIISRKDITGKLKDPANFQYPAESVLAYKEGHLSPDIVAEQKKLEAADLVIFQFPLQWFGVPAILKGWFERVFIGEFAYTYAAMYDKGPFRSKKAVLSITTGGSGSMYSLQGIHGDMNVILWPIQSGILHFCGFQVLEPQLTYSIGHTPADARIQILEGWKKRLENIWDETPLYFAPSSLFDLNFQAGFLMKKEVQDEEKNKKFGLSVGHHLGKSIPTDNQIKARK
UniProt Q9UDX5, sequence (Q9UDX5 whole entry, looked up): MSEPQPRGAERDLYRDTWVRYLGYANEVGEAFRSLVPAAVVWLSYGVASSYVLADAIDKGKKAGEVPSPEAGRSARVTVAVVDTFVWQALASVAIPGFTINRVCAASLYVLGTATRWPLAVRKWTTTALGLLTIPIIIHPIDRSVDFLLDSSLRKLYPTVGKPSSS
UniProt O00483, sequence (O00483 whole entry, looked up): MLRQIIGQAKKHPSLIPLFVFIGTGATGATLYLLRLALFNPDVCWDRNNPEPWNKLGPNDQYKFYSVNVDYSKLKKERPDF
UniProt P04181, sequence (P04181 whole entry, looked up): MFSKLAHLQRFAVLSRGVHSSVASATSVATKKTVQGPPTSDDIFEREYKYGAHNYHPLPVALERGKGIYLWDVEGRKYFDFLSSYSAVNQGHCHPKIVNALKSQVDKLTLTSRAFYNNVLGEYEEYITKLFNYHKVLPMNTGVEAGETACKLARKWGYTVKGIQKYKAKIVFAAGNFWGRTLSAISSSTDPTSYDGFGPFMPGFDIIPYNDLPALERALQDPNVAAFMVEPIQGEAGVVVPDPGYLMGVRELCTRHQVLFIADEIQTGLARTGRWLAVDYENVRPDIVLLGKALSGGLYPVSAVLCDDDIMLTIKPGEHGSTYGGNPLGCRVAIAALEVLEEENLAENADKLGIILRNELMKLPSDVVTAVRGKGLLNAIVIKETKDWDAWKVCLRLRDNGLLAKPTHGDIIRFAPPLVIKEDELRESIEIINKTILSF
UniProt Q9Y530, sequence (Q9Y530 whole entry, looked up): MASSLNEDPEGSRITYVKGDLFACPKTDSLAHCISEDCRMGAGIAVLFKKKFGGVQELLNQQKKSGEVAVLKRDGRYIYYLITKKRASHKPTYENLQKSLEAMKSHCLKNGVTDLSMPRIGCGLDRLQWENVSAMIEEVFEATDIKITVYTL

What follows are targets tested with CCn1cc(-c2ccnc3[nH]c(-c4cccc(CN(C)C)c4)cc23)c(-c2ccc(NC(=O)N(C)C)cc2)n1 (assay: log2 fold change, soluble protein after heating vs DMSO (PISA); higher = thermal stabilisation; K562 lysate, 10 uM; active = over 0.2 and 3.5 SD of the protein, either way, in both replicates (recomputed)).
Summary of the method: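 Soluble protein was defined as the supernatant remaining after 21,000xg for 90 min, following pooling of heated aliquots and adjustment to 0.5% NP-40 at 4°C. Before that, crude K562 extract at 1 mg/mL protein in PBS pH 7.4 with 1 mM MgCl2 was treated with 10 μM compound for 30 min and heated for 3 min across 48°C-58°C. Quantification used TMTpro 16plex LC-MS/MS with channel sums equalised, and values are log-two fold changes in thermal stability relative to solvent controls from duplicates.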
NFAT5 isoform 5 (UniProt O94916) was tested, and the log2 fold change was -0.003 (inactive). In the case of NQO1 (UniProt P15559), the log2 fold change was -0.067 (inactive). In the case of OARD1 (UniProt Q9Y530), the log2 fold change was -0.056 (inactive). With NARS2 (UniProt Q96I59) the log2 fold change was -0.091 (inactive). In the case of OPA1 isoform 2 (UniProt O60313), the log2 fold change was -0.016 (inactive). With NFKBIB (UniProt Q15653) the log2 fold change was -0.535 (active). NCAPH (UniProt Q15003) was tested, and the log2 fold change was -0.057 (inactive). In the case of OCRL (UniProt Q01968), the log2 fold change was -0.074 (inactive). NNT (UniProt Q13423) was tested, and the log2 fold change was 0.041 (inactive). With NEXN (UniProt Q0ZGT2) the log2 fold change was -0.231 (inactive). With NR3C1 isoform 3 (UniProt P04150) the log2 fold change was 0.07 (inactive). With NGLY1 (UniProt Q96IV0) the log2 fold change was 0.09 (inactive). NUMBL (UniProt Q9Y6R0) was tested, and the log2 fold change was 0.032 (inactive). PAFAH1B3 (UniProt Q15102) was tested, and the log2 fold change was -0.04 (inactive). With OLA1 (UniProt Q9NTK5) the log2 fold change was -0.135 (inactive). In the case of NUMB (UniProt P49757), the log2 fold change was 0.055 (inactive). In the case of OSBPL3 isoform 2 (UniProt Q9H4L5), the log2 fold change was -0.013 (inactive). NFATC2 (UniProt Q13469) was tested, and the log2 fold change was 0.011 (inactive). With PARP14 (UniProt Q460N5) the log2 fold change was -0.08 (inactive). For MTHFD1L (UniProt B7ZM99), the log2 fold change was -0.013 (inactive). With NSA2 (UniProt O95478) the log2 fold change was -0.441 (inactive). For NBEAL2 (UniProt Q6ZNJ1), the log2 fold change was 0.013 (inactive). For NDUFA4 (UniProt O00483), the log2 fold change was 0.067 (inactive). NSL1 (UniProt Q96IY1) was tested, and the log2 fold change was -0.016 (inactive). In the case of NOB1 (UniProt Q9ULX3), the log2 fold change was 0.274 (active). For OAT (UniProt P04181), the log2 fold change was -0.119 (inactive). In the case of NEK7 (UniProt Q8TDX7), the log2 fold change was -0.13 (inactive). In the case of MTFP1 (UniProt Q9UDX5), the log2 fold change was -0.421 (active). For NIPSNAP3A (UniProt Q9UFN0), the log2 fold change was 0.324 (inactive). In the case of NAA35 (UniProt Q5VZE5), the log2 fold change was 0.179 (inactive). With NCAPD2 (UniProt Q15021) the log2 fold change was -0.037 (inactive). With NUP133 (UniProt Q8WUM0) the log2 fold change was -0.047 (inactive). In the case of MSI2 (UniProt Q96DH6), the log2 fold change was -0.014 (inactive). For OGFR (UniProt Q9NZT2), the log2 fold change was 0.12 (inactive). For MTA1 (UniProt Q13330), the log2 fold change was 0.013 (inactive).
